An excerpt weighted towards active compounds, which were near 4.1% of everything screened.
CASP6 VEID inh: human caspase-6 inhibitors, primary screen, biochemical, VEID-R110 fluorescence, single point, set 2. purified caspase-6, Z-VEID-R110 cleavage fluorescence. 350,000 compounds, 0.53% hits. inhibition, % at 12.5 µM;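 active = mean inhibition across replicates at least about 35%, with every replicate also reaching that limit, limit read from the data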
NSD2 inh: NSD2 histone methyltransferase inhibitors, primary screen, biochemical, AlphaScreen, single concentration, set 2; NSD2 peptide methylation, 120 min; Histone-lysine N-methyltransferase NSD2 (Homo sapiens), O96028; 310,000 compounds, 0.54% hits; inhibition, % at 12.5 µM; in the data active = inhibition above about 50%
HIV Env fusion: inhibitors of HIV-1 Env-driven cell-cell fusion, primary screen, HeLa-JRFL effector, CEM21 target cells, luciferase. inhibition, % at 12.3 µM. 360,000 compounds, 1.1% hits;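 active = mean replicate inhibition score of at least 50 and every replicate individually at or above 50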
PglD inh: C. jejuni PglD acetyltransferase inhibitors, primary screen, biochemical, DTNB colorimetric, single point; 360,000 compounds, 0.098% hits; purified PglD enzyme, DTNB colorimetric CoA detection; inhibition, % at 12.5 µM; in the data active = inhibition above about 16%, passing the limit was not always enough
ALR inh: inhibitors of human ALR sulfhydryl oxidase, primary screen, biochemical, H2O2 detection, HRP-luminol luminescence, single point; 290,000 compounds, 3.8% hits; FAD-linked sulfhydryl oxidase ALR (Homo sapiens), P55789; purified ALR, DTT oxidation; inhibition, % (test concentration not listed);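 active = mean replicate inhibition above about 79%, with every replicate also reaching it, limit read from the data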
Target sequence (P55789 whole entry, looked up): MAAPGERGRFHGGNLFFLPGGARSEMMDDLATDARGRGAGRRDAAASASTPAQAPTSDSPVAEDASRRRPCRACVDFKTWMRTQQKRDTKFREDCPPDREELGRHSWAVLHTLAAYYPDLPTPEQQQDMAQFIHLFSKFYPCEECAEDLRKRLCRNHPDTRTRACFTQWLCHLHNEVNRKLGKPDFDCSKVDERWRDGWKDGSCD
CFTR F508del cor: F508del CFTR correction, initial screen, CFBE line, single point | CFBE cells, YFP halide quenching; stimulated with forskolin plus potentiator P3; % fluorescence drop versus neutral controls | activity (quench increase), % at 7.58 µM | 350,000 compounds, 0.36% hits | AID 720511, 2013;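 active = mean added fluorescence quench of at least 8% versus neutral control, with both replicates also reaching 8%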;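 note: cells transiently co-express mutant CFTR-F508del with the halide-sensitive YFP; corrector assay measuring rescue of mutant channel to the surface after 24 h compound exposure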
Numbers stand for hits; – = inactive; · = no result shown.

SMILES | CASP6 VEID inh | NSD2 inh | HIV Env fusion | PglD inh | ALR inh | CFTR F508del cor
CCn1c(-c2ccc(N(C)C)cc2)nc2ccccc21 | · | – | – | – | 99 | ·
CC(C)(C)NC(=O)CSc1nc(O)cc(=O)n1-c1ccccc1 | – | – | · | – | – | –
c1ccc(NCCCNc2ccccc2)cc1 | · | – | · | – | 98.3 | ·
CCOC(=O)c1c(C)oc2c1cc(NS(=O)(=O)c1ccc(C(=O)O)cc1)c1ccccc12 | 62 | – | – | – | · | –
COc1cccc(NC(=O)COC(=O)COc2ccccc2[N+](=O)[O-])c1 | · | – | – | – | – | ·
C[C@H]1CCCCO[C@H](CN(C)C(=O)Nc2ccccc2)[C@@H](C)CN([C@@H](C)CO)C(=O)c2cc(NC(=O)Nc3ccc(F)cc3)ccc2O1 | – | · | – | – | · | –
Cc1ccccc1CSCC(=O)Nc1ccccc1-c1ccccc1 | – | – | – | · | – | ·
Cc1ccnc(NC(=O)CCNC(=O)c2ccc(Br)cc2)c1 | – | – | 56.7 | – | · | –
Cc1[nH]nc2c1C(=O)CCC2 | · | – | · | – | 100 | ·
CN(C)c1ccc(NC(=O)CSc2nnc(-c3cccs3)n2Cc2ccco2)cc1 | · | – | · | · | 98.9 | ·
Cc1ccc(CNc2ccc3c(c2)ncn3C(C)(C)C)cc1 | – | · | – | · | 89 | –
C[C@H](CO)N1C[C@H](C)[C@H](CN(C)S(=O)(=O)c2ccccc2)Oc2ccc(NS(=O)(=O)c3cn(C)cn3)cc2CC1=O | – | · | – | – | · | –
COc1cccc(C(=O)Nc2ccc3c(c2)C(=O)N(C)[C@@H]2CC[C@@H](CC(=O)NCC4CC4)O[C@H]2CO3)c1 | – | · | – | – | · | –
Cc1ccc(NC(=O)CSc2nc(O)cc(=O)n2C)cc1 | · | – | – | – | 99 | ·
COc1ccc(S(=O)(=O)CCC(=O)NCCc2ccc(Cl)cc2)cc1 | – | – | · | – | – | –
COc1cccc(Cn2c(NCc3ccco3)nc3c2c(=O)n(C)c(=O)n3C)c1 | · | – | 74.6 | · | – | ·
Cc1cc2c(cc1C)C(=O)C(Br)=C(N)C2=O | 74.1 | – | – | – | · | –
C/C=C/c1ccc([C@H]2[C@@H](CO)N(C(=O)C3CCCCC3)C23CN(C(=O)NC(C)C)C3)cc1 | – | · | · | · | · | –
O=C(NCCCN1CCN(CCCNC(=O)c2ccccc2F)CC1)c1ccccc1F | · | · | – | – | – | ·
Cc1ccc(C(=O)Nc2ccc(N3CCCC3)cc2)c(C)c1 | – | – | – | · | – | –
c1ccc(N2CCN(c3ncnc4scc(-c5cccs5)c34)CC2)cc1 | · | – | 82.4 | – | – | ·
O=S(=O)(c1ccc(NC(=S)N/N=C/c2ccc(O)c(O)c2)cc1)N1CCOCC1 | 40 | – | – | – | 99 | –
CC(C)(C)n1nnnc1C(c1cccs1)N(Cc1ccccc1)Cc1ccco1 (stereo unspecified) | – | – | · | – | – | ·
O=C(CSCc1ccc(Cl)cc1Cl)Nc1ccccc1C(=O)Nc1ccc(C(=O)O)cc1 | – | – | – | · | 97 | –
N#C/C(=C\C=C\c1ccccc1[N+](=O)[O-])C(=O)NC1CCCCC1 | · | – | · | – | 98.6 | ·
SMILES | CASP6 VEID inh | NSD2 inh | HIV Env fusion | PglD inh | ALR inh | CFTR F508del cor
O=C(CSc1ncc(S(=O)(=O)c2ccccc2)c(=O)[nH]1)Nc1ccccc1Cl | – | – | – | · | 78 | –
CCn1c(SCC(=O)c2ccccc2)nnc1-c1ccoc1C | – | – | – | – | 84 | ·
CC(=O)OCC1=C(C(=O)O)N2C(=O)C(NC(=O)c3ccc(COc4cccc(Cl)c4Cl)o3)C2SC1 (stereo unspecified) | 55 | – | – | – | – | –
Cc1c([N+](=O)[O-])cnc(Sc2ccccc2)c1[N+](=O)[O-] | – | – | – | – | 99 | –
CCOC(=O)N1CCC(NC2CCCCCCC2)CC1 | · | – | – | – | – | ·
CC(CCc1ccccc1)NC(=O)CN1CCN(c2ccccc2)CC1 (stereo unspecified) | – | · | – | – | 99 | –

Screening data deposited in PubChem by Broad Institute.
